{"source": "the supplement of paper PMC8728848", "binders": {"B1": {"name": "AAL (Agrocybe aegerita), Q6WY08 (protein)", "chain": "MQGVNIYNISAGTSVDLAAPVTTGDIVTFFSSALNLNAGAGNPNNTTLNLFAENGAYLLHIAFRLQENVIIFNSRQPDGPWLVEQRVSDVANQFAGIDGKAMVTVFDHGDKYQVVINEKTVIQYTKQISGLTLSLSYNATEETSIFSTVVEAVTYTGLALEHHHHHH"}}, "assay_in_all_cases": "glycan array binding signal (z-score within array); higher = stronger binding", "details_in_all_cases": "glycan notation: IUPAC condensed, linker removed", "key": {"[1]": {"target": "Gal3S(b1-3)GalNAc", "summary_of_the_method": "(§1)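 Arrays were curated from the Consortium for Functional Glycomics database, 3228 in total, and kept only where the protein sequence was available. Binding is expressed as a within-array Z-score. This score was averaged across arrays of the same protein sequence at different concentrations or buffers and across linkers, and negative values can be read as non-binding.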"}, "[2]": {"target": "Gal3S(b1-4)GlcNAc6S", "summary_of_the_method": "as §1"}, "[3]": {"target": "Gal6S(b1-4)Glc", "summary_of_the_method": "as §1"}, "[4]": {"target": "GalNAc(a1-3)GalNAc(b1-3)Gal(a1-4)Gal(b1-4)GlcNAc", "summary_of_the_method": "as §1"}, "[5]": {"target": "GlcA3S(b1-3)Gal(b1-4)GlcNAc(b1-2)Man", "summary_of_the_method": "as §1"}, "[6]": {"target": "GlcA3S(b1-3)Gal(b1-4)GlcNAc(b1-3)Gal(b1-4)Glc", "summary_of_the_method": "as §1"}, "[7]": {"target": "GlcNAc(a1-4)Gal(b1-4)GalNAc", "summary_of_the_method": "as §1"}, "[8]": {"target": "GlcNAc(b1-2)Man(a1-3)[GlcNAc(b1-4)][GlcNAc(b1-2)Man(a1-6)]Man(b1-4)GlcNAc(b1-4)GlcNAc", "summary_of_the_method": "as §1"}, "[9]": {"target": "GlcNAc(b1-2)Man(a1-3)[GlcNAc(b1-4)][GlcNAc(b1-2)Man(a1-6)]Man(b1-4)GlcNAc(b1-4)[Fuc(a1-6)]GlcNAc", "summary_of_the_method": "as §1"}, "[10]": {"target": "GlcNAc(b1-2)[GlcNAc(b1-4)]Man(a1-3)[GlcNAc(b1-4)][GlcNAc(b1-2)Man(a1-6)]Man(b1-4)GlcNAc(b1-4)GlcNAc", "summary_of_the_method": "as §1"}, "[11]": {"target": "GlcNAc(b1-3)Gal(b1-4)GlcNAc(b1-6)[Gal(b1-3)]GalNAc", "summary_of_the_method": "as §1"}, "[12]": {"target": "Man(a1-3)[Man(a1-6)]Man(a1-6)[Man(a1-3)]Man(b1-4)GlcNAc(b1-4)GlcNAc", "summary_of_the_method": "as §1"}, "[13]": {"target": "Neu5Ac(a2-3)Gal", "summary_of_the_method": "as §1"}, "[14]": {"target": "Neu5Ac(a2-3)Gal(b1-3)GalNAc(b1-3)Gal(a1-4)Gal(b1-4)Glc", "summary_of_the_method": "as §1"}, "[15]": {"target": "Neu5Ac(a2-3)Gal(b1-4)GlcNAc(b1-2)Man(a1-3)[GlcNAc(b1-2)Man(b1-4)GlcNAc(b1-2)Man(a1-6)]Man(b1-4)GlcNAc(b1-4)GlcNAc", "summary_of_the_method": "as §1"}, "[16]": {"target": "Neu5Ac(a2-3)Gal(b1-4)GlcNAc(b1-2)Man(a1-3)[Neu5Ac(a2-3)Gal(b1-4)GlcNAc(b1-2)Man(a1-6)]Man(b1-4)GlcNAc(b1-4)[Fuc(a1-6)]GlcNAc", "summary_of_the_method": "as §1"}, "[17]": {"target": "Neu5Ac(a2-3)Gal(b1-4)GlcNAc(b1-2)[Neu5Ac(a2-3)Gal(b1-4)GlcNAc(b1-4)]Man(a1-3)[GlcNAc(b1-4)][Neu5Ac(a2-3)Gal(b1-4)GlcNAc(b1-2)[Neu5Ac(a2-3)Gal(b1-4)GlcNAc(b1-6)]Man(a1-6)]Man(b1-4)GlcNAc(b1-4)GlcNAc", "summary_of_the_method": "as §1"}, "[18]": {"target": "Neu5Ac(a2-3)Gal(b1-4)GlcNAc(b1-2)[Neu5Ac(a2-3)Gal(b1-4)GlcNAc(b1-4)]Man(a1-3)[GlcNAc(b1-4)][Neu5Ac(a2-3)Gal(b1-4)GlcNAc(b1-4)Man(a1-6)]Man(b1-4)GlcNAc(b1-4)GlcNAc", "summary_of_the_method": "as §1"}, "[19]": {"target": "Neu5Ac(a2-3)Gal(b1-4)GlcNAc(b1-3)Gal(b1-4)GlcNAc(b1-3)Gal(b1-4)GlcNAc(b1-2)Man(a1-3)[Neu5Ac(a2-3)Gal(b1-4)GlcNAc(b1-3)Gal(b1-4)GlcNAc(b1-3)Gal(b1-4)GlcNAc(b1-2)Man(a1-6)]GalNAc", "summary_of_the_method": "as §1"}, "[20]": {"target": "Neu5Ac(a2-3)Gal(b1-4)GlcNAc(b1-3)Gal(b1-4)GlcNAc(b1-3)GalNAc", "summary_of_the_method": "as §1"}, "[21]": {"target": "Neu5Ac(a2-6)Gal(b1-4)GlcNAc(b1-2)Man(a1-3)[Neu5Ac(a2-6)Gal(b1-4)GlcNAc(b1-2)Man(a1-6)]Man(b1-4)GlcNAc(b1-4)GlcNAc", "summary_of_the_method": "as §1"}, "[22]": {"target": "Neu5Ac(a2-6)Gal(b1-4)GlcNAc(b1-2)Man(a1-3)[Neu5Ac(a2-6)Gal(b1-4)GlcNAc(b1-2)Man(a1-6)]Man(b1-4)GlcNAc(b1-4)[Fuc(a1-6)]GlcNAc", "summary_of_the_method": "as §1"}, "[23]": {"target": "Neu5Ac(a2-6)Gal(b1-4)GlcNAc(b1-2)Man(a1-6)[Man(a1-3)]Man(b1-4)GlcNAc(b1-4)GlcNAc", "summary_of_the_method": "as §1"}, "[24]": {"target": "Neu5Ac(a2-6)Gal(b1-4)GlcNAc(b1-3)Gal(b1-4)GlcNAc(b1-3)[Neu5Ac(a2-6)Gal(b1-4)GlcNAc(b1-3)Gal(b1-4)GlcNAc(b1-6)]GalNAc", "summary_of_the_method": "as §1"}, "[25]": {"target": "Neu5Ac(a2-6)GalNAc", "summary_of_the_method": "as §1"}, "[26]": {"target": "Neu5Ac(a2-8)Neu5Ac", "summary_of_the_method": "as §1"}, "[27]": {"target": "Neu5Ac(a2-8)Neu5Ac(a2-3)Gal(b1-3)GalNAc(b1-4)[Neu5Ac(a2-8)Neu5Ac(a2-3)]Gal(b1-4)Glc", "summary_of_the_method": "as §1"}, "[28]": {"target": "Neu5Ac(a2-8)Neu5Ac(a2-8)Neu5Ac(a2-8)Neu5Ac(a2-3)[GalNAc(b1-4)]Gal(b1-4)Glc", "summary_of_the_method": "as §1"}, "[29]": {"target": "Neu5Ac9Ac(a2-3)Gal(b1-3)GlcNAc", "summary_of_the_method": "as §1"}, "[30]": {"target": "Neu5Gc(a2-8)Neu5Gc(a2-3)Gal(b1-4)GlcNAc(b1-3)Gal(b1-4)GlcNAc", "summary_of_the_method": "as §1"}}, "note": "Only a selection was taken, and the strongest signals are over-represented in it overall.", "data": [{"binder": "B1", "values": [{"measurement": "glycan array binding signal (z-score)", "setting": "[1]", "result": 9.4}, {"measurement": "glycan array binding signal (z-score)", "setting": "[2]", "result": 3.66}, {"measurement": "glycan array binding signal (z-score)", "setting": "[3]", "result": -0.141}, {"measurement": "glycan array binding signal (z-score)", "setting": "[4]", "result": -0.137}, {"measurement": "glycan array binding signal (z-score)", "setting": "[5]", "result": 6.26}, {"measurement": "glycan array binding signal (z-score)", "setting": "[6]", "result": 10.9}, {"measurement": "glycan array binding signal (z-score)", "setting": "[7]", "result": -0.152}, {"measurement": "glycan array binding signal (z-score)", "setting": "[8]", "result": -0.151}, {"measurement": "glycan array binding signal (z-score)", "setting": "[9]", "result": -0.151}, {"measurement": "glycan array binding signal (z-score)", "setting": "[10]", "result": -0.14}, {"measurement": "glycan array binding signal (z-score)", "setting": "[11]", "result": -0.134}, {"measurement": "glycan array binding signal (z-score)", "setting": "[12]", "result": -0.118}, {"measurement": "glycan array binding signal (z-score)", "setting": "[13]", "result": -0.138}, {"measurement": "glycan array binding signal (z-score)", "setting": "[14]", "result": 1.72}, {"measurement": "glycan array binding signal (z-score)", "setting": "[15]", "result": 5.88}, {"measurement": "glycan array binding signal (z-score)", "setting": "[16]", "result": 3.85}, {"measurement": "glycan array binding signal (z-score)", "setting": "[17]", "result": 2.98}, {"measurement": "glycan array binding signal (z-score)", "setting": "[18]", "result": 5.72}, {"measurement": "glycan array binding signal (z-score)", "setting": "[19]", "result": -0.107}, {"measurement": "glycan array binding signal (z-score)", "setting": "[20]", "result": -0.106}, {"measurement": "glycan array binding signal (z-score)", "setting": "[21]", "result": -0.134}, {"measurement": "glycan array binding signal (z-score)", "setting": "[22]", "result": -0.131}, {"measurement": "glycan array binding signal (z-score)", "setting": "[23]", "result": -0.148}, {"measurement": "glycan array binding signal (z-score)", "setting": "[24]", "result": -0.138}, {"measurement": "glycan array binding signal (z-score)", "setting": "[25]", "result": -0.164}, {"measurement": "glycan array binding signal (z-score)", "setting": "[26]", "result": -0.146}, {"measurement": "glycan array binding signal (z-score)", "setting": "[27]", "result": -0.138}, {"measurement": "glycan array binding signal (z-score)", "setting": "[28]", "result": -0.132}, {"measurement": "glycan array binding signal (z-score)", "setting": "[29]", "result": -0.156}, {"measurement": "glycan array binding signal (z-score)", "setting": "[30]", "result": 2.45}]}]}
